For 40 compounds, outcome and AC50 results are on record in PubChem BioAssay (EPA / NIEHS).

SMILES strings stand for the structures. Inconclusive results are not listed. Active and inactive are the calls of the source. Rule for the calls: active = hit-call score of the fitted dose curve at least 0.9, where 1 is the maximum; inconclusive = response in the unintended direction; inactive = score below 0.9.

human Vitamin D Receptor (VDR), VDR (gene 7421), sequence (P11473 whole entry, looked up): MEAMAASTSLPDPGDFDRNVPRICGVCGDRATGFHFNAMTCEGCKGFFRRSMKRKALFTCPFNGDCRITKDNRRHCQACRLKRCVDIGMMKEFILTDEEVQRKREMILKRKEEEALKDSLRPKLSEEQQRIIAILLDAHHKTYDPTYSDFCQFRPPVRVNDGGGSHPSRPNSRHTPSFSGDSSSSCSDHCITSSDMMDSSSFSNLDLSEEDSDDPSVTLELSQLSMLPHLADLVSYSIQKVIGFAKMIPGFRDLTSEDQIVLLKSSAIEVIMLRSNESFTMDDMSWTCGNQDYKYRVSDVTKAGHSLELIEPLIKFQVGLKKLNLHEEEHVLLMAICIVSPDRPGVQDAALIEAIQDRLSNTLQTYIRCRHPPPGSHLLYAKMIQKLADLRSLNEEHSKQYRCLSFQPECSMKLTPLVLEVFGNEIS

This test deals with human Vitamin D Receptor (VDR), VDR (gene 7421) (UniProt P11473). The test is described as follows: ATG_VDR_TRANS: Attagene TRANS-FACTORIAL HepG2 Assay for human Vitamin D Receptor (VDR) (AID 2283022). The method, then:
ATG_TRANS is a cell-based, multiplexed-readout assay that uses HepG2, a human liver cell line, with measurements taken at 24 hours after chemical dosing in a 24-well plate.ATG_VDR_TRANS is one of 30 assay component(s) measured or calculated from the ATG_TRANS assay. It is designed to make measurements of mRNA induction, a form of inducible reporter, as detected with fluorescence intensity signals by Reverse transcription polymerase chain reaction (RT-PCR) and Capillary electrophoresis technology.Data from the assay component ATG_VDR_TRANS was analyzed into 1 assay endpoint. This assay endpoint, ATG_VDR_TRANS, was analyzed in the positive analysis fitting direction relative to DMSO as the negative control and baseline of activity. Using a type of inducible reporter, measures of mRNA for gain-of-signal activity can be used to understand the reporter gene at the transcription factor-level as they relate to the gene VDR. Furthermore, this assay endpoint can be referred to as a primary readout, because this assay has produced multiple assay endpoints where this one serves a reporter gene function. To generalize the intended target to other relatable targets, this assay endpoint is annotated to the nuclear receptor intended target family, where the subfamily is non-steroidal.
Human liver HepG2 cells are transiently transfected with multiple reporter transcription units (MRTUs) in 6-well plates using FuGene 6 reagent (Roche; 3 ml FuGene/1 mg DNA). The MRTU constructs are regulated by a cis-regulating element (promoter). […] A major difference between the CIS and TRANS system is that in CIS activities of endogenous TFs are measured, whereas the TRANS assay evaluates changes in activities of exogenous, chimeric NR-Gal4 proteins. […] At the end of 24 hour incubation, total RNA was isolated using TriZol reagent (Invitrogen). The isolated RNA is then reverse-transcribed using oligo(dT) primer and Mo-MLV reverse transcriptase (Invitrogen) with DNAse I (Ambion) treatment for 30 min. The one-tenth of the produced cDNA was amplified by PCR using Taq DNA polymerase (Invitrogen) and two reporter sequence-specific primers. The PCR products were fluorescently labeled by primer extension with 6-arboxyfluorescein (6-FAM) 5'-labeled reporter sequence-specific primer (2 min at 95 C, 20 s at 68 C and 10 min at 72 C) and these products were digested with 5U of HpaI (New England Biolabs) for 2h at 37 C. The fragments were purified using Qiaquick PCR columns (Qiagen), analyzed on an ABI 3130xL genetic analyzer (Applied Biosystems) with peak positions identified by using a set of X-rhodamine (ROX)-labeled MapMarker1000 molecular weight standards (BioVentures). The raw capillary electrophoresis data was processed using Attagraph software (Attagene).
Regarding `O=C(O)CN(CCCN(CC(=O)O)CC(=O)O)CC(=O)O`, the compound was called inactive.

Regarding `C[C@]12CC[C@@H]3c4ccc(O)cc4CC[C@H]3[C@@H]1C[C@@H](O)[C@@H]2O`, the result was inactive.

In the case of `CCCCCCCCCCCCCCCC(=O)OC`, the result was inactive.

For `COCN(COC)c1nc(N(COC)COC)nc(N(COC)COC)n1`, the result was inactive.

Regarding `CCOC=C(C(=O)OCC)C(=O)OCC`, the compound was called inactive.

Turning to `Cc1ccc(C)c(S(=O)(=O)O)c1`, the compound was called inactive.

On to `CCN(CCC#N)c1ccccc1`, for which the call was inactive.

Turning to `Cc1cncc(C)c1`, the call was inactive.

On to `CCc1cccc(CC)c1NC(=O)C(=O)O`, for which the result was inactive.

For the compound `O=P(O)(O)CCC(F)(F)C(F)(F)C(F)(F)C(F)(F)C(F)(F)C(F)(F)C(F)(F)C(F)(F)F`, the compound was called inactive.

In the case of `CCO[Si](C)(C)OCC`, the compound was called inactive.

Consider `CCCC=O`, for which the compound was classed as inactive.

For `CCCCCCCCC(C)=O`, the compound was classed as inactive.

`CCCCCCc1ccc(N)cc1`: the outcome was inactive.

For the compound `FC(OC(F)(F)C(F)(F)C(F)(F)F)C(F)(F)F` (stereo not given), the compound was classed as inactive.

`CC[N+](CC)(CC)Cc1ccccc1`: the call was inactive.

`CCCCCCCCCCCC[N+](C)(C)CCCCCCCCCCCC`: the outcome was inactive.

`CCOCCOCC`: the call was inactive.

With `CCOC=O`, the compound was called inactive.

`C=CC(C)(CCC=C(C)C)OC(C)=O` (stereo not given): the outcome was inactive.

`O=C1Cc2ccccc2N1c1c(Cl)cccc1Cl`: the compound was called inactive.

For the compound `OCC1CCC(CO)CC1` (stereo not given), the compound was classed as inactive.

As for `O=C(O)C(=O)O`, the compound was classed as inactive.

Take `O=S(=O)(O)c1ccc2cc(O)ccc2c1`: the outcome was inactive.

As to `NNc1nc(-c2ccc([N+](=O)[O-])cc2)cs1`, the compound was classed as inactive.

As for `C=CC(=O)OCCC(F)(F)C(F)(F)C(F)(F)C(F)(F)C(F)(F)C(F)(F)F`, the compound was called inactive.

For the compound `CC1CNCC(C)O1` (stereo not given), the call was inactive.

Consider `NC(C(F)(F)F)C(F)(F)F`, for which the compound was classed as inactive.

As to `CCCCC=O`, the compound was called inactive.

For the compound `NS(=O)(=O)O`, the outcome was inactive.

As to `CCOC(C)=O`, the call was inactive.

In the case of `c1ccc(CNc2ncnc3c2ncn3C2CCCCO2)cc1` (stereo not given), the call was inactive.

Regarding `CC(C)[C@@H]1CC[C@@H](C)C[C@H]1O`, the result was inactive.

`COC(=O)CC(C(C)=O)C(=O)OC` (stereo not given): the outcome was inactive.

As to `O=S(=O)(O)C(F)(F)C(F)(F)C(F)(F)C(F)(F)C(F)(F)C(F)(F)C(F)(F)C(F)(F)C(F)(F)C(F)(F)F`, the call was inactive.

As for `CCOC(=O)CN[C@@H](C(=O)N1CC[C@H]1C(=O)NCc1ccc(/C(N)=N/O)cc1)C1CCCCC1`, the outcome was inactive.

As to `CC1COCc2cc3c(cc21)C(C)(C)C(C)C3(C)C` (stereo not given), the AC50 was 128 µM (active).

`C=CC(F)(F)C(F)(F)C(F)(F)C(F)(F)F`: the result was inactive.

With `C=C(c1ccc(C(=O)O)cc1)c1cc2c(cc1C)C(C)(C)CCC2(C)C`, the compound was classed as inactive.

In the case of `O=C(O)CCC(F)(F)C(F)(F)C(F)(F)C(F)(F)C(F)(F)C(F)(F)F`, the compound was called inactive.
